PubChem BioAssay (NCI)
This is part of a sample that, as a whole, favours compounds with a hit. Of some 83,000 tested, about 20% had one in any assay.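 Negative percent growth values reflect cell death: -40 means 40% of the cells present at the start died, and -100 means all died.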 Activity calls are given as the source filed them. Rule for the calls: active = growth percent below 10; inactive = the rest.

Tested on: MDA-MB-468 breast
Test: NCI-60 one-dose screen, 48 h (100 = growth as untreated, 0 = no growth, -100 = all killed)
Conditions: 10 µM unless noted

`CCOC(=O)CSSCC(=O)OCC` was tested. Which growth did it give?
Its growth is 117% (inactive).

`CN(Cc1ccccc1)Cc1ccccc1` was tested. Which growth did it give?
Its growth is 92.1% (inactive).

`O=c1c2cc(F)ccc2sc2c(NCCCNCCO)nc3ccccc3c12` was tested. Which growth did it give?
The growth was -72.8% (active).

Which growth does the source give for `COc1ccc2c(c1OC)CO[C@@H]2[C@H]1c2c(cc3c(c2OC)OCO3)CCN1S(=O)(=O)c1cn(C)cn1` here?
Its growth is 17.4% (inactive).

`CC(=O)NCCN` was tested. Which growth did it give?
Its growth is 105% (inactive).

Which growth does the source give for `CCOC(=O)C1=NN(c2ccccc2)C2=NC(=O)/C(=C\c3cn(-c4ccccc4)nc3-c3cc4ccccc4o3)C(=O)N12` here?
Its growth is 111% (inactive).

For `CCCCCCCCCCCC[n+]1ccc2ccccc2c1`, which growth is on record?
The growth was -30% (active).

How did the growth turn out when `C=CCn1c(SCC(=O)Nc2cccc(C(=O)/C=C/c3cc(OC)c(OC)c(OC)c3)c2)nc2ccccc2c1=O` was run?
Its growth is 35.3% (inactive).

How did the growth turn out when `O=C(CSc1nc2ccccc2c(=O)n1-c1ccccc1)Nc1cccc(C(=O)/C=C/c2ccccc2Cl)c1` was run?
The growth was 113% (inactive).

`Cc1cc(O)ccc1O` was tested. Which growth did it give?
Its growth is 107% (inactive).

With `CCc1cc(OC(=O)N2CCN(CCC(C)(COC(C)(C)C)COC(C)(C)C)CC2)ccc1Nc1cc(-c2ccc(-n3cccn3)cc2)[nH]n1` as the molecule, how does the growth read?
Its growth is 82.4% (inactive).

How did the growth turn out when `CCCCCCCNC(=O)CCCNc1ncnc2c1ncn2-c1cccc(C(C)O)c1` (centres undefined) was run?
Its growth is 59.7% (inactive).

`Cc1cc2c(-c3nc4ccccn4c3Nc3cccc4ccccc34)c(O)c(O)cc2c(O)c1-c1c(C)cc2c(-c3nc4ccccn4c3Nc3cccc4ccccc34)c(O)c(O)cc2c1O` was tested. Which growth did it give?
The growth was 17.4% (inactive).

With `CC(=O)c1cccc(OC(=O)c2ccccc2)c1` as the molecule, how does the growth read?
The growth was 104% (inactive).
